Results from article PMC11995724, “Antibiotic target discovery by integrated phenotypic and activity-based profiling of electrophilic fragments” (Cell chemical biology, 2025).
The whole screen tested about 3,200 compounds, of which about 110 (3.4%) showed an effect of 50% or more. The list comes from a sample in which strong results are over-represented; it also holds similar structures and randomly drawn compounds.

test system: T1, V. cholerae SAD30; parameters: species or system S. aureus MSSA476 (TSB) or V. cholerae SAD30 (LB); 384-well bacterial growth screen at 25 uM, OD600 relative to DMSO control; details: relative growth, OD600, LB; 25 µM; inhibitor
T1 construct: SAD30

Going from COc1ccc(Cc2cnc(NC(=O)CCl)s2)cc1 [4-F17, 2-chloro-N-{5-[(4-methoxyphenyl)methyl]-1,3-thiazol-2-yl}acetamide] to COc1ccc(-n2c(C)c(C)c(C#N)c2NC(=O)CCl)cc1 [4-F20, 2-chloro-N-[3-cyano-1-(4-methoxyphenyl)-4,5-dimethyl-1H-pyrrol-2-yl]acetamide], the “% of control remaining” value falls from 111.451% to 105.413%.

Compared with CC(Cl)C(=O)N1CCc2ncccc2C1 (centres unmarked) [7-I19, 2-chloro-1-(5,6,7,8-tetrahydro-1,6-naphthyridin-6-yl)propan-1-one], CC(NC(=O)CCl)c1cn(-c2ccccc2)nn1 (centres unmarked) [5-O06, 2-chloro-N-[1-(1-phenyl-1H-1,2,3-triazol-4-yl)ethyl]acetamide] is higher in “% of control remaining” value: 77.5814% for the first, 103.73% for the second.

Compared with C=CC(=O)NC(CO)c1ccnn1C (centres unmarked) [2-D17, N-[2-hydroxy-1-(1-methyl-1H-pyrazol-5-yl)ethyl]prop-2-enamide], C=CC(=O)Nc1cccc(-c2cn(C)nn2)c1 [1-K14, N-[3-(1-methyl-1H-1,2,3-triazol-4-yl)phenyl]prop-2-enamide] is lower in “% of control remaining” value: 92.203% for the first, 83.4081% for the second.

Compared with O=C(CCl)c1c(-c2ccc(F)cc2)[nH]c2ccccc12 [10-P04, 2-chloro-1-[2-(4-fluorophenyl)-1H-indol-3-yl]ethan-1-one], O=C(CCl)c1cn(-c2ccc(F)cc2)nn1 [10-F05] is lower in “% of control remaining” value: 95.8504% for the first, 0.6234% for the second.

Compared with Cn1cc(C(=O)CCl)cc1C(N)=O [10-J06, 4-(2-chloroacetyl)-1-methyl-1H-pyrrole-2-carboxamide], Cn1ccc(C(=O)CCl)c1 [10-D08, 2-chloro-1-(1-methyl-1H-pyrrol-3-yl)ethan-1-one] is higher in “% of control remaining” value: 97.5648% for the first, 103.176% for the second.

Going from Cc1cccc(-n2c(C)cc(C(=O)CCl)c2C)c1 [10-A22, 2-chloro-1-[2,5-dimethyl-1-(3-methylphenyl)-1H-pyrrol-3-yl]ethan-1-one] to Cc1cc(C(=O)CCl)c(C)n1-c1cccc(Cl)c1 [10-N18, 2-chloro-1-[1-(3-chlorophenyl)-2,5-dimethyl-1H-pyrrol-3-yl]ethan-1-one], the “% of control remaining” value falls from 108.163% to 92.4216%.

Going from O=C(CCl)c1cn(-c2cccc(C(F)(F)F)c2)nn1 [10-C09, 2-chloro-1-{1-[3-(trifluoromethyl)phenyl]-1H-1,2,3-triazol-4-yl}ethan-1-one] to Cc1cccc(-n2cc(C(=O)CCl)nn2)c1 [10-L07], the “% of control remaining” value falls from 24.9367% to 5.299%.

First: Cn1cc(C(=O)CCl)nn1 [10-M19, 2-chloro-1-(1-methyl-1H-1,2,3-triazol-4-yl)ethan-1-one]
Second: Cc1cc(C(=O)CCl)c(C)n1-c1ccc(C(F)(F)F)cc1 [10-J14, 2-chloro-1-{2,5-dimethyl-1-[4-(trifluoromethyl)phenyl]-1H-pyrrol-3-yl}ethan-1-one]
The “% of control remaining” value of the first is lower: 0% for the first, 98.4999% for the second.

For O=C(CCl)NC1CC(=O)N(c2cccc(C(F)(F)F)c2)C1 (centres unmarked) [5-E09, 2-chloro-N-{5-oxo-1-[3-(trifluoromethyl)phenyl]pyrrolidin-3-yl}acetamide], the “% of control remaining” value was 100.2%.
